Data on 15 sequences can be found in the OligoGym collection.
Note: reference of the scale not given here.

For one assay, the target named is CLDN9. In words: pooled miR-30 sensor sort-seq; sequence = guide strand. The note with it: shRNA.
With TTGTAGAAGTCCTGGATGATGG, the sensor-assay potency score (higher = more potent) is -1.14.
In turn, TAGAAGTCCTGGATGATGGCGT had a sensor-assay potency score (higher = more potent) of 0.302.
ATGATGGCGTGCGCCGTCCAGC showed a sensor-assay potency score (higher = more potent) of -1.9.
On the same count and under the same terms, the same measure for TTTGGAGCCAACGAGCTGCTGC: -0.374; for TCGTCCTCCACACACGTGGTAC: -1.58; for TAGCCCAGCCGAGGTCCGCGGG: -1.28.
Still for that read-out and setting: the same measure for TCCACACACGTGGTACACTGGG: -1.23.
Same read-out and setting: then ATGAGCACCAGGATGCCGGCGA, with -0.538; and TTGTCCAGTCCAGATGCACCCG, with -0.545.
For TTCGTCCTCCACACACGTGGTA, the sensor-assay potency score (higher = more potent) is -0.498.
TTGCACTGCATCTGGCCCGTGC: the sensor-assay potency score (higher = more potent) was -0.338.

For the next assay, the target named is CLEC9A. The assay is described as above. The note with it: shRNA.
For the sequence TTCTCTTGACTGGTGTGCCAAA, the sensor-assay potency score (higher = more potent) is -1.18.
Same read-out and setting: the same measure for TTTGTAGCAGCGTGGAACCTTC: -0.937; for TAGCTGACTGGGATCTCTCTGC: -0.395; for ATAGTAACAACTTTCTCTGTTC: -0.226.
